# Bioassay records deposited in PubChem by several laboratories.
# RmlCD inh mix: RmlC/RmlD inhibition, mixture screen. RmlC/RmlD coupled enzyme inhibition, 384-well mixture HTS. inhibition, % at 5.5 µM. actives 0.39% (n = 110,000); in the data active = inhibition above about 30%, passing the limit was not always enough; inconclusive = no clear call, values can overlap the other calls
# HIV RNase H inh-1: blocks HIV-1 RNase H cleavage of RNA/DNA duplex | P04585 | RT-RNase H RNA/DNA duplex cleavage, fluorescence | inhibition, % at 10 µM | actives 1.9% (n = 65,000); in the data active = inhibition above about 50%
# HIV RNase H inh-2: confirmation of HIV-1 reverse transcriptase RNase H inhibitors | shares compounds with HIV RNase H inh-1 | Recombinant RT RNase H, fluorescent RNA/DNA duplex cleavage | inhibition, % at 10 µM | actives 39% (n = 1,000) | AID 651; in the data active = inhibition above about 48%; inconclusive = no clear call, values can overlap the other calls
# Hits are given with their value; 0 = inactive; ? = inconclusive; - = no result given. This is one part of a sample in which hits are shown more often than they occur.
SMILES,RmlCD inh mix,HIV RNase H inh-1,HIV RNase H inh-2
C[n+]1cc(-c2ccccc2)n2c1CCCCC2,0,-,-
Cc1cc(CNC(=O)C(C)Cc2ccccc2)nn1C (centres undefined),0,-,-
Clc1ccc(/C=N/c2c(-c3ccco3)nc3ccccn23)cc1,0,-,-
COc1cccc(C(CC(=O)Nc2cccc3ccccc23)NC(=O)c2ccccc2)c1 (centres undefined),0,-,-
Cc1ccc([N+](=O)[O-])cc1N=Cc1ccc(Br)s1,0,-,-
COCCOC(=O)C1=C(C)N=C2SCCC(=O)N2C1c1cccc(Br)c1 (centres undefined),0,0,-
NS(=O)(=O)c1ccc(S(=O)(=O)N2CCCC2)cc1,0,-,-
CCCCC1=CC2=C(c3ccco3)C(=O)C(C)(OC(=O)c3ccc(OC)cc3)C(=O)C2=CN1C1CCCCC1 (centres undefined),0,-,-
CCCCOc1ccc(C2C3CN(C(=O)OCC)CC=C3C(C#N)=C(N)C2(C#N)C#N)cc1OC (centres undefined),0,84,0
Cc1cc(NC(=O)c2cc(C)on2)n(-c2ccccc2)n1,-,75,0
O=C(c1ccccc1)c1ccccc1C(=O)N1CCOCC1,0,0,-
CCOC(=O)c1ccc2c(c1)nc(SCc1cn3ccsc3n1)n2CC,0,0,-
CCOC(=O)C1=C(C)N=c2s/c(=C3/C(=O)Nc4ccccc43)c(=O)n2C1c1ccc(C)cc1 (centres undefined),0,-,-
Cc1ccc(N(CC(N)=O)C2SC(=O)N(Cc3ccccc3)C2=O)cc1 (centres undefined),0,63,0
Cn1c(/C=N/NC(=O)c2ccccc2)nc2ccccc21,0,-,-
CCOC(=O)c1c(C)[nH]c(C(=O)CSc2nnc(CC(C)c3ccccc3)o2)c1C (centres undefined),0,72,?
O=C(O)c1ccc2[nH]c3c(c2c1)CSCC3,0,66,0
COc1ccc(OC)c(S(=O)(=O)Nc2ccc(O)c3ccccc23)c1,0,83,?
CCN(c1nc(N)c(C(=O)N=C(N)N)nc1Cl)C(C)C,0,-,-
O=S(=O)(c1ccc2nc(-c3ccco3)c(-c3ccco3)nc2c1)N1CCOCC1,0,76,0
Cn1c(NN)nc2sc3c(c2c1=O)CC(C)(C)OC3,0,-,-
CC1(C)Cc2c(C#N)c(N)sc(=S)c2CO1,0,82,0
COc1ccc(OC)c(S(=O)(=O)Nc2ccc(O)c(Sc3ncn[nH]3)c2)c1,0,94,60
Cc1ccc(C(c2nnnn2Cc2ccccc2)N2CCN(Cc3ccccc3)CC2)cc1 (centres undefined),0,-,-
CCCN(CCC)C1=N/C(=C\c2ccco2)C(=O)N1c1ccccc1,0,-,-
SMILES,RmlCD inh mix,HIV RNase H inh-1,HIV RNase H inh-2
CCOc1ccc(-c2nc3c(s2)CCc2onc(-c4ccc(OC)cc4)c2-3)cc1,0,-,-
O=C(c1ccco1)N1CCN(C(=O)C2CCCc3c2[nH]c2ccc(Cl)cc32)CC1 (centres undefined),0,0,-
CC1CC(C)CN(C(=O)CSc2nnc(-c3ccc(Cl)s3)o2)C1 (centres undefined),0,0,-
CCOC(=O)c1sc(SCc2ccccc2)c2c1CC(C)(C)CC2=O,0,-,-
Cc1ccc(C(=O)CSc2nnc(-c3ccccc3)o2)cc1,0,-,-
COc1ccc(C(=O)NCC23C=CC(O2)C2C(=O)N(Cc4ccccc4)C(=O)C23)cc1 (centres undefined),0,0,-
COC(=O)C1=C(C)N(CCCC(=O)O)C(=O)NC1c1cccc(OC)c1 (centres undefined),0,-,-
O[C@H]1COC2C1OC[C@@H]2O (some centres undefined),0,-,-
COc1ccc(OC)c(S(=O)(=O)Nc2ccc(Oc3ccccc3)cc2)c1,0,-,-
CSc1nnc(-c2ccco2)c(-c2ccco2)n1,0,77,0
CC(C)c1c(C#N)c(N)nc(SCC(=O)c2cc3ccccc3oc2=O)c1C#N,0,75,0
COc1cc(OC)c(C2CC(=O)N3CN(C)CSC3=C2C#N)cc1OC (centres undefined),0,76,57
Cc1ccc(O)c(C(=O)c2cnc3c(c2)CN(CCC(C)C)C(=O)N3)c1,0,63,?
CCN1C(=O)N[C@@H](c2ccco2)C(C(C)=O)=C1C,0,-,-
CNC(=O)CN1C(=O)c2cccc3cccc1c23,0,-,-
CCC(C(=O)NC1CCCCC1)N(CC1CCCO1)C(=O)CNS(=O)(=O)c1ccc(OC)cc1 (centres undefined),0,0,-
C/C=C/Cn1c(SCc2ccccc2)nc2c1c(=O)[nH]c(=O)n2C,0,50,0
Cn1c(=O)n(C)c2cc(S(=O)(=O)N3CCOCC3)ccc21,0,0,-
N#Cc1cc2c([nH]c1=S)CCCCCC2,0,81,0
COc1cccc(CNc2cc(CSc3ccc(Cl)cc3)nc(C)n2)c1,0,-,-
O=C1CC(c2ccccc2)Cc2nc(N3CCc4ccccc43)ncc21 (centres undefined),0,78,94
CCOC(=O)c1nn(-c2ccccc2C)c2nc(-c3ccc(Cl)cc3)c(C#N)c(=O)n12,0,-,-
CCOC(=O)c1c(C)n(C)c2ccc(OC(=O)c3ccco3)cc12,0,-,-
CN1CCN(C(=O)c2sc(=S)n(-c3ccccc3)c2N)CC1,0,95,59
N=C1C(c2nc3ccccc3c(=O)[nH]2)=C(O)CN1CCc1ccccc1,0,75,0
SMILES,RmlCD inh mix,HIV RNase H inh-1,HIV RNase H inh-2
C=C(C(=O)O)C1CCC2(C)CCCC(C)(O)C2C1 (centres undefined),0,-,-
O=C1CCCc2nc(N3CCc4ccccc43)ncc21,0,0,-
COC(=O)c1cc2c(=O)n3ccccc3nc2n(C(C)C)c1=N,-,0,-
CCCCn1c(SCc2ccc(Cl)cc2)nc2c1c(=O)[nH]c(=O)n2C,0,54,0
O=C(c1cc2nc(-c3ccco3)cc(C(F)(F)F)n2n1)N1CCN(Cc2ccccc2)CC1,0,-,-
COc1cc(-c2nnc3sc(-c4ccccn4)nn23)cc(OC)c1OC,-,0,-
Cc1cccn2c(=O)c3cc(C#N)c(=NC(=O)c4ccncc4)n(CCCOC(C)C)c3nc12,?,0,-
CCOC(=O)c1c(N)sc(-c2ccccc2)c1C,0,-,-
CC1CC(C)CN(C(=O)CSc2nnc(-c3ccc(F)cc3)o2)C1 (centres undefined),0,82,0
COC(=O)c1ccc2c(c1)C(C)(C)C(/C=C/c1ccc(O)cc1)=[N+]2C,0,-,-
Cc1nc(NC(=O)CSc2ccccc2N)sc1C,0,0,-
